# Measured values published in PubChem BioAssay (NCATS).
# Records with an inconclusive call do not appear. Where a call stands in place of a potency, no number is given. Active and inactive are the calls of the source. Calls come from the whole dose curve; as a rule, active = well fitted curve in the direction sought with a large enough effect; inconclusive = small, poorly fitted or top-dose-only effect, or another doubt; inactive = no such curve, though single readings can be large; an effect the other way counts as inactive or inconclusive.
# Columns and labels:
# [1] = qHTS assay for measurement of the activity of small molecule inhibitors on Zika virus induced Caspase-3 activity in human astrocytoma cells (AID 1224859)
# Summary of the method: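 Human SNB-19 astrocytoma cells in RPMI 1640 with 10% FBS receive compound one hour ahead of Zika virus at 2 FFU/cell. After 6 h infection, caspase-3/7 activity is detected by Caspase-Glo luminescence.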
# [2] = qHTS assay to identify small molecule inhibitors of chordoma cells - UCH-1 (AID 1259355); note: nearly all actives have a fitted effect of over 55% in size
# Summary of the method: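 800 cells/well, overnight attach; compounds pinned at 15 concs, then auranofin/camptothecin/doxorubicin/rubitecan/topotecan combo added; 48hr 37 C, 5% CO2; CellTiter-Glo, 30min RT, luminescence.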
# [3] = Identifying Small Molecule Inhibitors of Pancreatic Cancer Stem Cells (SN12C, Adherent) (AID 1259358);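 note: cell survival measured after 48 h of compound exposure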
# Summary of the method: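 Pre-formed 14-day tumor spheroids or adherent cells dosed and incubated 48 h, 37C, 5% CO2. Viability assessed by CellTiter-Glo.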
# [4] = Identifying Small Molecule Inhibitors of Pancreatic Cancer Stem Cells (Panc1, Spheroid) (AID 1259359); settings: Panc1 spheroid cancer stem cell viability;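 note: potency is the fitted concentration of half-maximal effect; compound exposure lasted 48 h before reading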
# Summary of the method: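 Endpoint: ATP-based luminescence, 48 h drug exposure. Bortezomib at 9.2 uM final as full-kill control; DMSO vehicle as negative control; activity normalized between vehicle and cell-free wells.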
# [5] = Identifying Small Molecule Inhibitors of Pancreatic Cancer Stem Cells (SN12C, Spheroid) (AID 1259360); settings: Potency: SN12C spheroid viability
# Summary of the method: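 Spheroids grown 14 days in stem cell media on hydrogel-coated nonadherent plates; 2D lines seeded directly. Compounds added after 4 h attachment, 48 h at 37C, 5% CO2; CellTiter-Glo luminescence normalized to DMSO (no inhibition) and no-cell wells (full inhibition).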
# [6] = qHTS Screen of the MIPE 4.0 Collection Against Ewings Sarcoma (RDES) (AID 1259252); note: nearly all actives have a fitted effect of over 35% in size; note: potency is the fitted concentration of half-maximal effect
# Summary of the method: (§1)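 Cells plated in serum-containing RPMI (5% FBS) and treated with compound dilutions for 48 h. Readout luminescent viability; normalization relied on vehicle (no inhibition) and media-only columns (full inhibition).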
# [7] = qHTS Screen of the MIPE 4.0 Collection Against Ewings Sarcoma (TC71) (AID 1259253); note: nearly all actives have a fitted effect of over 40% in size; note: potency is the fitted concentration of half-maximal effect
# Summary of the method: as §1
# [8] = qHTS Screen of the MIPE 4.0 Collection Against Ewings Sarcoma (EW8) (AID 1259255); note: nearly all actives have a fitted effect of over 35% in size; note: potency is the fitted concentration of half-maximal effect
# Summary of the method: as §1
# [9] = qHTS Screen of the MIPE 4.0 Collection Against Ewings Sarcoma (TC32) (AID 1259256); note: nearly all actives have a fitted effect of over 45% in size; note: potency is the fitted concentration of half-maximal effect
# Summary of the method: as §1
compound,measurement,setting,value
CC(C)NCC(O)COc1cccc2[nH]ccc12 (centres undefined),Potency,[1],inactive
same,Potency,[2],inactive
CC(C)(C(=O)NCC(F)(F)C(F)(F)F)C(=O)N[C@@H]1C(=O)Nc2ccccc2-c2ccccc21,Potency,[1],inactive
same,Potency,[3],inactive
same,Potency,[4],0.0015 µM (active)
same,Potency,[5],inactive
O=C1c2ccccc2-[n+]2ccc3c([nH]c4ccccc43)c21,Potency,[6],1.05 µM (active)
same,Potency,[7],0.935 µM (active)
same,Potency,[8],1.18 µM (active)
same,Potency,[9],0.743 µM (active)
COc1ccc(-c2coc3cc(O)ccc3c2=O)cc1,Potency,[6],inactive
same,Potency,[7],inactive
same,Potency,[8],inactive
same,Potency,[9],inactive
O=C1Nc2ccc(Cl)cc2C(C#CC2CC2)(C(F)(F)F)O1 (centres undefined),Potency,[8],26.4 µM (active)
NC1CCC(Nc2nc(Nc3ccc(C(=O)N4CCCCC4)cc3)c3ncn(-c4cccc(F)c4)c3n2)CC1 (centres undefined),Potency,[6],inactive
same,Potency,[7],inactive
same,Potency,[8],inactive
same,Potency,[9],inactive
O=C(CCN1CCN(C(=O)OCc2cc(Cl)cc(Cl)c2)CC1)c1ccc2[nH]c(=O)oc2c1,Potency,[6],inactive
same,Potency,[7],inactive
same,Potency,[8],inactive
same,Potency,[9],inactive
O=c1cc(-c2ccccc2)oc2cc(O)cc(O)c12,Potency,[9],inactive
